Experiment [1] deals with Insulin receptor (Homo sapiens) (UniProt P06213). The note with it: at 10 µM.
Experiment [2] shares this target. The note with it: at 1 µM.
Experiment [3] shares this target. The note with it: at 10 µM. This is another data set of the same source.
The target in experiment [4] is Interleukin-1 receptor-associated kinase 1 (Homo sapiens) (UniProt P51617). The note with it: at 1 µM.
The target is the same in experiment [5]. The note with it: at 10 µM.
Experiment [6] deals with T1, Interleukin-1 receptor-associated kinase 4 (Homo sapiens) (UniProt Q9NWZ3).
T1 sequence (whole entry): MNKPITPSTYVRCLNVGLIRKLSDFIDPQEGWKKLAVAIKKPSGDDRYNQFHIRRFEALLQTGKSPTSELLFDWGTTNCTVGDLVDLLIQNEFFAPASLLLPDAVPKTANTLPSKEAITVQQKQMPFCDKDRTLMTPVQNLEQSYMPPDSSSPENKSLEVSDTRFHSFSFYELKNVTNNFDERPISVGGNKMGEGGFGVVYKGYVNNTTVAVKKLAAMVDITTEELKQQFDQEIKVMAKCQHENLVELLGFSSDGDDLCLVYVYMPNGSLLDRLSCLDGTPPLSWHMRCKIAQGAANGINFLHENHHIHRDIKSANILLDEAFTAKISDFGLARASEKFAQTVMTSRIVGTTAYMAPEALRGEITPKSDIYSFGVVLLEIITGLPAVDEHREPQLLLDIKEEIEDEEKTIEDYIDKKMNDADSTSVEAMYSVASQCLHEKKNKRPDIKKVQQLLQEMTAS
The note with it: at 1 µM.

In experiment [7] the target is T1, Interleukin-1 receptor-associated kinase 4 (Homo sapiens). The note with it: at 10 µM.
In experiment [8] the target is Insulin receptor-related protein (Homo sapiens) (UniProt P14616). The note with it: at 1 µM.
Insulin receptor-related protein (Homo sapiens), sequence (P14616 27-742 limits assumed): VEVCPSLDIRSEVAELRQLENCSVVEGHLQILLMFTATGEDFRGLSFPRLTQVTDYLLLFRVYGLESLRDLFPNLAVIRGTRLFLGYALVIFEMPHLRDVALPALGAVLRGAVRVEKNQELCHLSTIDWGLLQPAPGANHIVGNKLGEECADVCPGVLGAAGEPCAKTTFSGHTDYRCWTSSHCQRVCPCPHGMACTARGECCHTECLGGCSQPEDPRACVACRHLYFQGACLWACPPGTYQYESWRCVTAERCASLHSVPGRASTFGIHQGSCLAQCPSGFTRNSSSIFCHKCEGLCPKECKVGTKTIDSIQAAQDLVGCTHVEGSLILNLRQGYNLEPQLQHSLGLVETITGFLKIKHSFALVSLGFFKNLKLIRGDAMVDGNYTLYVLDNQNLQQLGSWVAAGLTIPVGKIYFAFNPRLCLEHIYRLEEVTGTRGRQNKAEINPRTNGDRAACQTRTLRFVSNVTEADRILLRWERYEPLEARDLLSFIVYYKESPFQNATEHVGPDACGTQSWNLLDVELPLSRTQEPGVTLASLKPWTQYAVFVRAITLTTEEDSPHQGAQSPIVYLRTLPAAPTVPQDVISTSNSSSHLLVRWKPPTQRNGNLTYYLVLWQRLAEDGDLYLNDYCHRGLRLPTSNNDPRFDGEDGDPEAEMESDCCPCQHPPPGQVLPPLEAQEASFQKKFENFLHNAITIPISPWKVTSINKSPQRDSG
Insulin receptor-related protein (Homo sapiens), sequence (P14616 747-1297 limits assumed): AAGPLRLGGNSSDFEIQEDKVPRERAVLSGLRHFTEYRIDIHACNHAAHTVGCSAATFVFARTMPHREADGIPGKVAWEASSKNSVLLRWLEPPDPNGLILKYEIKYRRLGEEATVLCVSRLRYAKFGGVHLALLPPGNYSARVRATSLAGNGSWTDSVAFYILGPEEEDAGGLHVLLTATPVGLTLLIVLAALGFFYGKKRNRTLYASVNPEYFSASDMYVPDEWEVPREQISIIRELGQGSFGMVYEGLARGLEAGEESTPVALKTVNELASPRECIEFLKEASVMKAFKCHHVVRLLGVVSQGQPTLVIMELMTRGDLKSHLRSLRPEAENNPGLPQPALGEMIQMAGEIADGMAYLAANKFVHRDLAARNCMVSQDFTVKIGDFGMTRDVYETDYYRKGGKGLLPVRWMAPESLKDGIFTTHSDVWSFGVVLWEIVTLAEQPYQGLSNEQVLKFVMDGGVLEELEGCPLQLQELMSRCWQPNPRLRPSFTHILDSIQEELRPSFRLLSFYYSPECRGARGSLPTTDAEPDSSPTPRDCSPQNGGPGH
Experiment [9] has the same target. The note with it: at 10 µM.
Experiment [10] addresses T2, Tyrosine-protein kinase ITK/TSK (Homo sapiens) (UniProt Q08881).
T2 sequence (whole entry): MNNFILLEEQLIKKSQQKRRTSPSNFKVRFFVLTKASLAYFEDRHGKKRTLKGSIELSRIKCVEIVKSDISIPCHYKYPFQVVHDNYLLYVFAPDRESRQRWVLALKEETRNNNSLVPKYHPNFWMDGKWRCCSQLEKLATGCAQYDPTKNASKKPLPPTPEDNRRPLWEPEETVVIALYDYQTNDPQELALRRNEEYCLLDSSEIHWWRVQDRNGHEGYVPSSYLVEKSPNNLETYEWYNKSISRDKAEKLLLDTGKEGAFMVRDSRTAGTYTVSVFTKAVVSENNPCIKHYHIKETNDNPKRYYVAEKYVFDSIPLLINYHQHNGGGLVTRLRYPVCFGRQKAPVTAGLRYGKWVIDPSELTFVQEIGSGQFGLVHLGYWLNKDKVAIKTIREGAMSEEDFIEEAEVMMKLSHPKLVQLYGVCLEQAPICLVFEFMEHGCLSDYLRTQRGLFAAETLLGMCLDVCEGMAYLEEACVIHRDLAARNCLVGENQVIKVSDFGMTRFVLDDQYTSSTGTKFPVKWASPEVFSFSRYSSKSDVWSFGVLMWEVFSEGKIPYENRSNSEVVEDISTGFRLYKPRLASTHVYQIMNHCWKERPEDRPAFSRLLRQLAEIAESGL
The note with it: at 1 µM.

For experiment [11], the target named is T2, Tyrosine-protein kinase ITK/TSK (Homo sapiens). The note with it: at 10 µM.
Experiment [12] concerns the target Tyrosine-protein kinase JAK2 (Homo sapiens) (UniProt O60674). The note with it: at 1 µM.
The target is the same in experiment [13]. The note with it: at 10 µM.
The target in experiment [14] is T3, Tyrosine-protein kinase JAK3 (Homo sapiens) (UniProt P52333).
T3 sequence (whole entry): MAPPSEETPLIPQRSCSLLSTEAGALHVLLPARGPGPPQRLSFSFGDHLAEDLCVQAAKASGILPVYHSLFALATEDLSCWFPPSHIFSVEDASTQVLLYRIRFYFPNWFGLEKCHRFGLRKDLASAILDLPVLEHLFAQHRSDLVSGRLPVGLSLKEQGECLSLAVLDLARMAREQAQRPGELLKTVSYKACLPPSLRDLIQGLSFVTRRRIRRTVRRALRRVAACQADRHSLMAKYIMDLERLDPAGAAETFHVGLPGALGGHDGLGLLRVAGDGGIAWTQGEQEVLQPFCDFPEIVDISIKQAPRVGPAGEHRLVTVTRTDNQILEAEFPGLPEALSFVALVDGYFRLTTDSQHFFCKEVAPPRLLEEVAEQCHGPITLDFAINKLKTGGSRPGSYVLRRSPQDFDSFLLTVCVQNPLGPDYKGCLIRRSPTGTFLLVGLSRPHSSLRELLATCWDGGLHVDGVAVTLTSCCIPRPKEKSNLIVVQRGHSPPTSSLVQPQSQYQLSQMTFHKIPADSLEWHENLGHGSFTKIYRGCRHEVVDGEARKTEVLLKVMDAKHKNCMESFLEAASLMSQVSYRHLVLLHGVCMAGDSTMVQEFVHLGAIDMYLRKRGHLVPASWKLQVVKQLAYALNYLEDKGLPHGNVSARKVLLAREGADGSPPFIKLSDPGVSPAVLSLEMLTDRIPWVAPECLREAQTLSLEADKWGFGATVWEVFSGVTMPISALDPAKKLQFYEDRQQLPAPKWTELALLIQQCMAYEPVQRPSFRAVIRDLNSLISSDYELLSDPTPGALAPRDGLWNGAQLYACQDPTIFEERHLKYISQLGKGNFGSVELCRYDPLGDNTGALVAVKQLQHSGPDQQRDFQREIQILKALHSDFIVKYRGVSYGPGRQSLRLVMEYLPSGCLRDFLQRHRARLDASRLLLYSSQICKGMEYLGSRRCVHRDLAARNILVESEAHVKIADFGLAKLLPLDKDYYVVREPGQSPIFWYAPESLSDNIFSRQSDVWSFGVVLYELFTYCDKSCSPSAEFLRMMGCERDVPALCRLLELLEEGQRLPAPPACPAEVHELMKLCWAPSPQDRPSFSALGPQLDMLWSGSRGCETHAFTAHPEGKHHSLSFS
The note with it: at 1 µM.

Experiment [15] concerns the target T3, Tyrosine-protein kinase JAK3 (Homo sapiens). The note with it: at 10 µM.
In experiment [16] the target is Mitogen-activated protein kinase 8 (Homo sapiens) (UniProt P45983). The note with it: at 1 µM.
Mitogen-activated protein kinase 8 (Homo sapiens), sequence (P45983 whole entry): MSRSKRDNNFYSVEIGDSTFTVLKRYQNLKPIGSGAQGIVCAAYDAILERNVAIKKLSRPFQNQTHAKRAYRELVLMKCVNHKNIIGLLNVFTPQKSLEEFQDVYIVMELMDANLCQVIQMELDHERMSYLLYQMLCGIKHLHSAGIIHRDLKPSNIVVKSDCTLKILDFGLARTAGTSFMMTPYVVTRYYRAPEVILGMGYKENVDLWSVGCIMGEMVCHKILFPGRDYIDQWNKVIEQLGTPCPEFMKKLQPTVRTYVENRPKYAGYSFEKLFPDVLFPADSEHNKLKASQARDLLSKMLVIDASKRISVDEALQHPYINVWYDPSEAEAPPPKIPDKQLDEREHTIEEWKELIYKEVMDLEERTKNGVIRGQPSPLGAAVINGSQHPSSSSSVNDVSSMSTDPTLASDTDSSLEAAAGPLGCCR
Experiment [17] shares this target. The note with it: at 10 µM.
The target in experiment [18] is Mitogen-activated protein kinase 9 (Homo sapiens) (UniProt P45984). The note with it: at 1 µM.
For experiment [19] the target is unchanged. The note with it: at 10 µM.
Experiment [20] has as its target Mitogen-activated protein kinase 10 (Homo sapiens) (UniProt P53779). The note with it: at 1 µM.

Interleukin-1 receptor-associated kinase 1 (Homo sapiens), sequence (P51617 whole entry, looked up): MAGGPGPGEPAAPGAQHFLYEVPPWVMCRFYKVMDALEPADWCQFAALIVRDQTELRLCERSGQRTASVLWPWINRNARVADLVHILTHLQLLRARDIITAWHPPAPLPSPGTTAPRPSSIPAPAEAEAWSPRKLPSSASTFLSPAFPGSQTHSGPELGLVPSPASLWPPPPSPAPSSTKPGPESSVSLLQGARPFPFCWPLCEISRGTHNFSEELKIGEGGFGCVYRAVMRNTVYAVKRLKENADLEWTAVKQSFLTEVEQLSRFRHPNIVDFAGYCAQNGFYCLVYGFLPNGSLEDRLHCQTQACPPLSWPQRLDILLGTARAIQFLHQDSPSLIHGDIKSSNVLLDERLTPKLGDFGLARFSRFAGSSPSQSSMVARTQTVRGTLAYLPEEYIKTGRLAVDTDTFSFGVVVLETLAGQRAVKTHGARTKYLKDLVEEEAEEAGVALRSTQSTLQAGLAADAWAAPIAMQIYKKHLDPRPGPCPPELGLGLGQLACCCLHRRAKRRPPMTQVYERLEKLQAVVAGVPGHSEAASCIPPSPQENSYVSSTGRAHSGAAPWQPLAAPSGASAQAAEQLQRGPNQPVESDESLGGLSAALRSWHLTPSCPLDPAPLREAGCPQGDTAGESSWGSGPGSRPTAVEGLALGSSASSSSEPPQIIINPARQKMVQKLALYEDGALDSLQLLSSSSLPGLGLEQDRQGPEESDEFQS
Insulin receptor (Homo sapiens), sequence (P06213 28-758 limits assumed): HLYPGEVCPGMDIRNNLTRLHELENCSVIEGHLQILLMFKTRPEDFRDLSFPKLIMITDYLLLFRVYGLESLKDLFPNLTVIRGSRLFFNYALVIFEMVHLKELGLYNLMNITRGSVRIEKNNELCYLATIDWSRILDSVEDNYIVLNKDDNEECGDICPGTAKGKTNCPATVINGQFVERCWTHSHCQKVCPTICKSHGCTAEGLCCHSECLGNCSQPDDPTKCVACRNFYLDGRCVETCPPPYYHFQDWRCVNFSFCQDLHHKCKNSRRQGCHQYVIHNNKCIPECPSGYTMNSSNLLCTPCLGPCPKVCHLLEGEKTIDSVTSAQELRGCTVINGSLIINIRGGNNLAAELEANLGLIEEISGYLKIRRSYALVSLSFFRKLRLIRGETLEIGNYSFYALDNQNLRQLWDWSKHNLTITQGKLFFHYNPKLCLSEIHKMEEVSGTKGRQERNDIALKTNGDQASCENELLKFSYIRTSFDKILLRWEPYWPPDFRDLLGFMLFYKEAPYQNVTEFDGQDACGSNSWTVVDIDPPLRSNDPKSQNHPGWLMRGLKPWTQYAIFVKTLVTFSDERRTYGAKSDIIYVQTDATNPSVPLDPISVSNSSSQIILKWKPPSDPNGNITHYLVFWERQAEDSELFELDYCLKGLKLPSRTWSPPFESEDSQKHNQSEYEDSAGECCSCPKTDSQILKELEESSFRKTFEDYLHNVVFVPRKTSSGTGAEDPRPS
Insulin receptor (Homo sapiens), sequence (P06213 763-1382 limits assumed): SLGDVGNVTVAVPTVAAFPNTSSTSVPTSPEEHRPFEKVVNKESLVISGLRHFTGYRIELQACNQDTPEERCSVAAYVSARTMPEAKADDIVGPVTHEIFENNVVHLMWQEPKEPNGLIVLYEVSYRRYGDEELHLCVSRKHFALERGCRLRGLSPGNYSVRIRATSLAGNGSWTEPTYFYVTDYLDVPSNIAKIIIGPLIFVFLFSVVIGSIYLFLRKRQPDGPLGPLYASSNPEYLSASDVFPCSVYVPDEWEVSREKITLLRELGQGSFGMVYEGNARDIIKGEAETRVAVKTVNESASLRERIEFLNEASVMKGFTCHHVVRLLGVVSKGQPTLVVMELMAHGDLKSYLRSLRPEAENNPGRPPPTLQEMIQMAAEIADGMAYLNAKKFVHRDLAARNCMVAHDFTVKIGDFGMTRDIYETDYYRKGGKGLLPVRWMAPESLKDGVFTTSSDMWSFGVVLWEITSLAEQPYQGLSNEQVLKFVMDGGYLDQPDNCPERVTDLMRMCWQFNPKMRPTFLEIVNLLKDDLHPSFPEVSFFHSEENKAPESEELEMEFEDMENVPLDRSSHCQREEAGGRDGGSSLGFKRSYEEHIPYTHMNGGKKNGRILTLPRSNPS
Tyrosine-protein kinase JAK2 (Homo sapiens), sequence (O60674 whole entry): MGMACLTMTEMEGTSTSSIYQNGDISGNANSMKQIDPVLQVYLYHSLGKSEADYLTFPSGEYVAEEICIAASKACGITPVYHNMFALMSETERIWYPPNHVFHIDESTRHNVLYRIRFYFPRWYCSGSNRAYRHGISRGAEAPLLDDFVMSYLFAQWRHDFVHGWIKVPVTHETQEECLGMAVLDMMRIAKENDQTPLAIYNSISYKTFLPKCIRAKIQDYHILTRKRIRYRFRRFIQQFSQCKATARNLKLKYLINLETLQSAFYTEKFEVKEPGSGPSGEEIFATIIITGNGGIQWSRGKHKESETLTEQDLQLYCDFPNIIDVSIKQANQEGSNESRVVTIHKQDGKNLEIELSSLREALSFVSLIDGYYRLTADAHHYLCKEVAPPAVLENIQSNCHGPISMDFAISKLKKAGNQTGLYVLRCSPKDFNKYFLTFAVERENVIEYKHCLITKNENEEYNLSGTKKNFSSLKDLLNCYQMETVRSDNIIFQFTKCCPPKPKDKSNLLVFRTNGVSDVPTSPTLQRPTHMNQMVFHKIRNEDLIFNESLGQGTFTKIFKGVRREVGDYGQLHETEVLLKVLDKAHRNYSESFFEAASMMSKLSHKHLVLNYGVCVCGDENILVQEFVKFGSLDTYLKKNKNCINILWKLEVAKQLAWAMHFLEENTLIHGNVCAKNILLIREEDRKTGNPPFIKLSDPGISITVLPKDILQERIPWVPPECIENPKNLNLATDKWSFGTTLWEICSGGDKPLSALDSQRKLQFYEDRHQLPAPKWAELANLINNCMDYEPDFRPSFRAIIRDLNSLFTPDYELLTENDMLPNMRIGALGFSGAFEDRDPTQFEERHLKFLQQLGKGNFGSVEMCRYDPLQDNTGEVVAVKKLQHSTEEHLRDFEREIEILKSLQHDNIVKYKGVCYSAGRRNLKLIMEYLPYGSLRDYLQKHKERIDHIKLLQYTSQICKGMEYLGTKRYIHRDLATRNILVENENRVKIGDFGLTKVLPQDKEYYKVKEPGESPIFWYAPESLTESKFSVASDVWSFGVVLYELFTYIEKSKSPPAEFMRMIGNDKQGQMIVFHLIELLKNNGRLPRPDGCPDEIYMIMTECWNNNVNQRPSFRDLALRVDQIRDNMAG

`Cn1cc(/C=C2\C(=O)Nc3ccc(S(N)(=O)=O)cc32)c2ccccc21`: the residual activity in [1] was 95%; in experiment [2], 66%; in experiment [3], 64%; in experiment [4] it was 1%; in experiment [5], 15%; in experiment [6] it was 0%. Further, the residual activity in experiment [7] was -1%; in experiment [8] it was 124%; in experiment [9], 35%; in experiment [10], 8%; in [11], 1%; in experiment [12], 53%. Moreover, the residual activity in experiment [13] was 21%; in [14], 45%; in [15] it was 11%; in [16], 109%; in experiment [17], 95%; in [18] it was 98%. In addition, the results for the residual activity in experiment [19] and in experiment [20] were 95% and 58%, respectively.

With `O=C1c2ccccc2-[n+]2ccc3c([nH]c4ccccc43)c21`, the residual activity in experiment [1] is 93%; in experiment [2], 101%; in experiment [3], 86%; in experiment [4] it was 106%; in experiment [6], 79%; in [7], 78%. Further, the residual activity turned out to be 101% in experiment [8]; 92% in experiment [9]; 96% in [10]; 93% in experiment [11]; 95% in experiment [12]; 101% in experiment [13]. The residual activity in experiment [14] was 109%; in [16], 97%; in experiment [17], 87%; in experiment [18] it was 92%; in experiment [19], 106%; in experiment [20], 71%.

For `CCN(CC)C(=O)c1ccc(Nc2nc(OCC3CCCCC3)c3nc[nH]c3n2)cc1`, the residual activity was 143% in experiment [1]; 47% in experiment [2]; 7% in [3]; 35% in experiment [5]; 57% in experiment [6]; 15% in experiment [7]. For the same molecule, the residual activity is 69% in experiment [8]; 1% in experiment [9]; 32% in experiment [10]; 2% in [11]; 3% in experiment [12]; -1% in experiment [13]. Moreover, the residual activity in [14] was 7%; in experiment [15], 1%; in experiment [16], 44%; in experiment [17] it was -11%; in [18], 44%; in [19], 0%. Moreover, the residual activity in experiment [20] came to 5%.

`CC(=O)c1ccc(N2CCOCC2)cc1O`: the residual activity in experiment [1] came to 81%; in experiment [2], 104%; in [3] it was 97%; in experiment [4] it was 105%; in experiment [5] it was 95%; in experiment [6], 95%. Also, the residual activity in experiment [7] turned out to be 98%; in [10] it was 97%; in experiment [11], 97%; in experiment [12], 102%; in experiment [13], 96%; in experiment [14], 102%. The residual activity in experiment [15] is 105%; in experiment [16], 104%; in experiment [17], 80%; in experiment [18], 101%; in [19] it was 103%; in experiment [20] it was 88%.

`COc1cccc(-c2cc(=O)c3ccccc3o2)c1N`: the residual activity amounted to 94% in [1]; 96% in experiment [2]; 92% in experiment [3]; 98% in [4]; 96% in [5]; 109% in [6]. Moreover, the residual activity in [7] came out at 94%; in experiment [8], 106%; in experiment [9], 91%; in experiment [10], 108%; in [11], 108%; in [12] it was 111%. The residual activity in experiment [13] was determined as 107%; in experiment [14], 113%; in [15], 108%; in experiment [16] it was 106%; in [17], 101%; in [18], 102%. For the same molecule, the values for the residual activity in experiment [19] and in [20] were 100% and 84%, respectively.

In the case of `N#Cc1cnc2cnc(NCc3cccnc3)cc2c1Nc1ccc(F)c(Cl)c1`, the residual activity was 123% in [1]; 72% in [2]; 52% in [3]; 93% in [4]; 103% in experiment [5]; 64% in experiment [6]. Moreover, the residual activity in experiment [7] came to 43%; in [8], 90%; in experiment [9] it was 89%; in experiment [10] it was 72%; in experiment [11] it was 48%; in experiment [12] it was 96%. The residual activity is 94% in experiment [13]; 82% in experiment [14]; 81% in experiment [15]; 95% in experiment [18]; 97% in experiment [19].

Take `c1ccc(-c2n[nH]cc2-c2ccnc3ccccc23)nc1`: the residual activity in [1] stood at 84%; in experiment [2], 99%; in experiment [3], 105%; in experiment [4], 91%; in experiment [5], 73%; in experiment [6], 87%. Moreover, the residual activity is 101% in experiment [7]; 132% in [8]; 79% in experiment [9]; 97% in experiment [10]; 104% in [11]; 94% in [12]. The residual activity in [13] was determined as 109%; in experiment [18] it was 109%; in experiment [19], 99%; in [20], 79%.

Consider `CO[C@@H]1[C@H](N(C)C(=O)c2ccccc2)C[C@H]2O[C@]1(C)n1c3ccccc3c3c4c(c5c6ccccc6n2c5c31)C(=O)NC4`, for which the residual activity in [2] was found to be 80%; in experiment [3], 72%; in experiment [4], 85%; in [5] it was 74%; in experiment [6] it was 53%; in experiment [7] it was 47%. The residual activity in [8] was determined as 98%; in experiment [9], 57%; in experiment [10], 56%; in experiment [11], 31%; in [12], 7%; in experiment [13] it was 2%. Further, the residual activity in experiment [14] was found to be 1%; in experiment [15], 1%; in experiment [16], 92%; in experiment [17], 67%; in experiment [18], 99%; in experiment [19] it was 91%. The residual activity in [20] amounted to 50%.

Source of the values: ChEMBL document CHEMBL2218924, “A broad activity screen in support of a chemogenomic map for kinase signalling research and drug discovery” (Biochem J, 2013).
